Consider 40 sequences from the OligoGym collection.
Further: reference of the scale not given here.

The target in the first experiment is C1orf106. Nature of the experiment: pooled miR-30 sensor sort-seq; sequence = guide strand. The settings on record: shRNA.
The sequence TATTGAAGTATTTAGCACTAAA showed a sensor-assay potency score (higher = more potent) of -0.989.
Still for that read-out and setting: with TTGTAAGCCGCTCCGATCCTGC the figure was -0.983; with TATATAAGGAGATAGAGGCTGT, 0.0357.
On the same count and under the same terms, with TTCAGGTACAAAGACTTGCACA the figure was -0.854; with TTGAGCTCCTCGGACACGGCGG, -0.833.
On the same count and under the same terms, then TCTAGCAAGACAATACACCACC, with -0.714; and TAAGCCGCTCCGATCCTGCGGC, with -0.585.
Regarding TTCTCCTCCAGGCACAGCCGAC, the sensor-assay potency score (higher = more potent) is -1.78.
Same read-out and setting: with TAGCTGAGGACACAGCCACTTG the figure was -1.67.

Another experiment concerns the target C1orf109. The experiment is described as above. Particulars: shRNA.
On to TTTAGGTCCACAATAGAGGAAA, for which the sensor-assay potency score (higher = more potent) was -1.1.
On the same count and under the same terms, with TGACAAAAGACACAAAACCAGG the figure was -1.47.
Still for that read-out and setting: then TAAATAGACACTGAAAAGGTAT, with -0.303; and ATCTTGTACAAGATCCTGGTGT, with -0.231; and TTTCTCTTCAGGTACGACTTTC, with -0.727.
On the same count and under the same terms, then TTGAAAAATATCTATACCCTTT, with -0.465; and TTATTAATAATAGTTATCTGGT, with 0.0251.
TATGTATCGATGATAGCACGTT had a sensor-assay potency score (higher = more potent) of 0.283.
Same read-out and setting: with TTTTTAAAAAAAGACAACCTAA the figure was -0.867; with TAGATGAAGGCAGCAGACCTTG, -1.04.
Still for that read-out and setting: then TATCTTGTACAAGATCCTGGTG, with -0.3; and TTCTTTAGAAACATCAGGGTTC, with 0.139.

For the next experiment, the target named is C1orf114. The experiment is described as above. Particulars: shRNA.
Sequence TTGGTTAATATTCTCTTCCTTC came in with a sensor-assay potency score (higher = more potent) of -0.217.
Still for that read-out and setting: then TTAGCTTCTAGTCGGAGCTGTC, with -0.331; and TTCTCCATAATATATCTCCTTA, with -0.58.
Take TTTGTAGTTCTTTCTGTCGAGG: the sensor-assay potency score (higher = more potent) is -0.841.
Still for that read-out and setting: with TTCTTGTCCAAAATCATTGGAA the figure was -0.446.
The same measure, in the same setting: with TTTTCTTTTGCAACCACGCTTT the figure was -0.00106.
Same read-out and setting: with TTTTCCATCTCTCTCTACCAGT the figure was -0.549.
As to TTCTTGATTCTGTAGAAGCTTG, the sensor-assay potency score (higher = more potent) was -0.732.
For TAGTAGTGTCTTCTAGTGGAGG, the sensor-assay potency score (higher = more potent) was -0.965.
In turn, TTCTTTCATCTGCTCTTCGTGC came in with a sensor-assay potency score (higher = more potent) of -0.834.
Same read-out and setting: with TTCTAGTGGAGGAACTTCCAAA the figure was -0.899; with TACTATGTCATTCTCTCTCTTT, -0.145.

The target in the next experiment is C1orf115. Described as above. The settings on record: shRNA.
TTCTCTTCCAAATATGCTGTGT returned a sensor-assay potency score (higher = more potent) of -0.325.
Sequence TCTGACTCTAGTAACATCCTCT had a sensor-assay potency score (higher = more potent) of 0.697.
On the same count and under the same terms, with TACTTCTTCAGCTTCCTCCGGT the figure was 0.808; with TTCAAGTCTGAGATGCTCCAGG, 0.617.
Same read-out and setting: then TTCCTCCGGTACCTCTTCCTGG, with -1.14; and TTTTCTCTTCCAAATATGCTGT, with -0.444.
On to TTGAGGAATAAACAGCTCCTTA, for which the sensor-assay potency score (higher = more potent) is -1.12.
